Shown are actives, neighbours in structure and some others; about 10% of the full set was active somewhere.
HEK cytotox: kills HEK 293 cells. AID 1345083. 94,000 tested, 6.6% active. Potency, µM (top dose mostly 115 µM), for inactives: at the highest dose activity change, negative = cytotoxicity, most hits filed as inhibitors. HEK 293 viability, ATP luminescence (CellTiter-Glo), 48-72 h; note: nearly all actives have a fitted effect of over 60% in size
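HEK 293 seeded at 250 cells/well receive compound via pintool. After 48 or 72 hr at 37 degree Celsius, 5% CO2 and 95% humidity, CellTiter-Glo is dispensed and luminescence read following 10 min at room temperature.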
FLuc inh: blocks purified firefly luciferase enzyme activity. P08659. purified P. pyralis luciferase, luminescence, biochemical. Potency, µM (doses to about 115 µM), hits mostly inhibitors. 76,000 tested, 2.5% active. AID 1347043; note: nearly all actives have a fitted effect of over 65% in size
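Inhibitors were tested against purified firefly luciferase in a biochemical, low-substrate format (both substrates at 10uM) and luminescence measured with a CCD imager.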
hNpr1 antagonist: antagonists of human natriuretic peptide receptor Npr1. Potency, µM (highest dose often 46.3 µM), inactives show at the highest dose activity change, negative = inhibition, usual class: inhibitors. 76,000 tested, 1.6% active. P16066. AID 1347048. HEK293 hNpr1 GloSensor cGMP, ANP-stimulated luminescence; calls by dose curve; note: nearly all actives have a fitted effect of over 60% in size
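Compound pre-incubated 30 min at room temperature on GloSensor-loaded HEK293 cells stably carrying hNpr1 and the pGS-40F cGMP biosensor. Stimulation uses hNppA at 0.1 nM final; luminescence is taken at baseline and 20 min post-agonist.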
3T3 cytotox: kills NIH 3T3 cells. Potency, µM (doses to about 96.7 µM), for the others: at the highest dose activity change, negative = cytotoxicity, hits mostly inhibitors. NIH 3T3 viability, CellTiter-Glo ATP luminescence, 48-72 h. 94,000 tested, 4.3% active; note: nearly all actives have a fitted effect of over 55% in size
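Luminescent ATP readout (CellTiter-Glo, 10 min RT) after 48 or 72 hr compound exposure of NIH 3T3 cells seeded at 400 cells/well in 1536-well format; quantitative HTS.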
GPT2 inhibitor: inhibitors of human GPT2 alanine aminotransferase; Recombinant GPT2, coupled pyruvate oxidase/HRP Amplex Red fluorescence; Potency, µM (top dose mostly 57.7 µM), for the others: top-dose activity change, negative = inhibition, hits mostly inhibitors; 100,000 tested, 0.25% active; note: nearly all actives have a fitted effect of over 60% in size
Target sequence (Q8TD30 whole entry, looked up): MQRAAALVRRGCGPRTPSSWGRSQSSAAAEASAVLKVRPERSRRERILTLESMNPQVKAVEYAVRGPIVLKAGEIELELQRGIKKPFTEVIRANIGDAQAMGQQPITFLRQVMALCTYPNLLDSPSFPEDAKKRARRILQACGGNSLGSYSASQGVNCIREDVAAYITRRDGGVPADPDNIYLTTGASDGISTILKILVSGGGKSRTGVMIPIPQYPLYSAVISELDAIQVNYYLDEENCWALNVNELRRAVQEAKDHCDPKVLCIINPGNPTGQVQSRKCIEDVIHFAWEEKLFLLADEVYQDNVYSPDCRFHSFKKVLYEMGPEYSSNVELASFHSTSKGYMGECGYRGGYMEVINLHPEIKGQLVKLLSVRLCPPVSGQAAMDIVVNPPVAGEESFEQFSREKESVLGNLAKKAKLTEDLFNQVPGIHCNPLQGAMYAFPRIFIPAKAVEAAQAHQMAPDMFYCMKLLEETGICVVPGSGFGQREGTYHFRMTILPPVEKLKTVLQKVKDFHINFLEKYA
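Recombinant GPT2 (10ng/uL) with 250uM a-KG and 2mM L-alanine, 30 min at room temperature, in HEPES pH 7.5 buffer. Pyruvate detected by pyruvate oxidase/HRP/Amplex Red fluorescence after 30 min in the dark; AOA (50uM) as positive control.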
* hit, by the source's call; i = inactive; ? = inconclusive; . = not tested or not shown; [ ] = remark or other dose. Unless noted, calls come from the whole dose curve; as a rule, active = well fitted curve in the direction sought with a large enough effect; inconclusive = small, poorly fitted or top-dose-only effect, or another doubt; inactive = no such curve, though single readings can be large; an effect the other way counts as inactive or inconclusive. % is set by controls: 0 for no effect and ±100 for the full control effect; potency is the fitted concentration of half-maximal effect.

SMILES | HEK cytotox | FLuc inh | hNpr1 antagonist | 3T3 cytotox | GPT2 inhibitor
COc1cccc(CN2CCOC3(CCN([S+](=O)([O-])c4c(C)noc4C)CC3)C2=O)c1 | -25.6% | i | -4.3% | 20µM* | 4.1%
O=C1CC2(CCN(Cc3ccccc3)CC2)Oc2ccccc2N1c1ccccc1 | ? | i | 2.7% | -24.2% | 2.7%
COc1ccc(-c2noc(Nc3ccc(OC)cc3OC)n2)cc1 | ? | 25.1µM* | -1.5% | -29.4% | i
O=C1N(CC2CC2)CCOC12CCN([S+](=O)([O-])c1ccccc1)CC2 | -17.2%[172 µM] | i | -2.5%[70.6 µM] | ? | -10.7%[88.5 µM]
CCN1c2cc(C(=O)Nc3cccc(C(C)C)c3)ccc2C(=O)N2CCCCCC21 (configuration not stated) | 28.2µM* | i | -6.4% | 31.6µM* | i
Cc1cccc(NC(=O)CC2CCCN(c3cnn(CC4CC4)c(=O)c3)C2)c1 (configuration not stated) | ? | i | -6.6% | 25.1µM* | -7.6%
O=C(NCCCc1ccccc1)c1cn2cc(-c3ccc(F)cc3)sc2n1 | ? | . | . | 20µM* | -15.6%
O=C(NC1CCN(c2cc(-c3ccc(Cl)cc3)[nH]n2)C1)c1ccc(F)cc1F (configuration not stated) | 50.1µM* | i | ? | ? | ?
O=C(NC1C[C@H]2CC[C@@H](C1)N2C(=O)c1cccs1)c1ccncc1 (some centres not stated) | i | i | 4.8% | -7.3% | i
Cc1cccc(-c2nc3ccc(C(=O)NCc4ccc(F)cc4)cc3o2)n1 | ? | . | . | ? | i
O=C(c1ccoc1)N1CCCC(n2cc(-c3nc(-c4ccccc4)no3)nn2)C1 (configuration not stated) | 50.1µM* | ? | ? | ? | i
FC(F)(F)c1cc(C(F)(F)F)c2ccc3nc(-c4nnco4)cn3c2n1 | . | . | . | . | i
CC1CCCN(C(=O)C2CCCN(c3cnc4nccnc4c3)C2)C1 (configuration not stated) | 7.2% | i | 2.8% | -18.8% | i
CCOc1cccc(CNC(=O)CCC2CCCN(S(=O)(=O)c3ccc(C)cc3)C2)c1 (configuration not stated) | ? | i | -0.3% | ? | 4.4%
CN1CCC2(C1)CN(CC1CC1)c1ccc(C(=O)NC3CCCCC3)cc12 (configuration not stated) | 89.1µM* | i | 0.5%[70.6 µM] | 79.4µM* | 0.5%[88.5 µM]
COc1ccc(-c2cc(C[C@H]3CNCC[C@H]3CC(=O)Nc3ccccc3)no2)cc1 | 44.7µM* | i | -21.1%[70.6 µM] | 39.8µM* | 4.3%[88.5 µM]
Cc1nc(C(=O)N2CCOc3c(O)cc(-c4cccc(Cl)c4)cc3C2)cs1 | 17.8µM* | i | ? | ? | -14.9%
O=c1n(-c2cccc(Cl)c2)nc2n1CCN(Cc1ccccc1)C2 | ? | . | . | ? | 2.6%
CCOC(=O)N1CCC(=O)N(CCOC)C[C@H]2COc3cc(OC)ccc3[C@H]21 | -23.7% | . | . | ? | .
CCc1nc2c(c(-c3ccc(Cl)cc3)n1)CN(Cc1ccccc1)CC2 | 17.8µM* | i | -7.7% | 10µM* | 1.4%
COc1ccc(-c2cnc3[nH]cc(CC(=O)N4CCCC4)c3c2)cc1 | 70.8µM* | 22.4µM* | ? | 7.94µM* | ?
O=C(O)C1CCc2nnc(C3CCN([S+](=O)([O-])C4CCCC4)CC3)n21 (configuration not stated) | -10.3% | . | . | -11.6% | 0.8%
Cc1ccc(CNC(=O)N2CC(c3nc(CCOCc4ccccc4)no3)C2)cc1 | -29.7% | . | . | ? | i
c1cc(-c2noc([C@@H]3CCCN3Cc3ncc[nH]3)n2)cc(N2CCCC2)n1 | 100µM* | i | -27.3%[70.6 µM] | ? | i
O=C(Nc1nn(-c2cccc(F)c2)c2cccc(N3CCOC3=O)c12)C1CCC1 | -10.0% | i | -7.8% | -22.6% | ?
SMILES | HEK cytotox | FLuc inh | hNpr1 antagonist | 3T3 cytotox | GPT2 inhibitor
CN1C[C@@H](NS(=O)(=O)Cc2ccccc2)C[C@H]1c1nc(-c2ccc3c(c2)OCO3)no1 | -25.7% | i | -11.0% | -31.1% | -2.9%
Cc1cnc(CNC(=O)c2cc(CN3CCC(Cc4ccccc4)CC3)on2)cn1 | ? | i | -1.6% | -19.7% | -5.6%
COc1ccccc1C(=O)N1CCCC(c2nnc3n2CCN(C2CCCC2)C3)C1 (configuration not stated) | 2.1% | . | . | 1.4% | 4.9%
CN(Cc1ccccn1)Cc1ccccc1C(F)(F)F | i | i | 18.8%[70.6 µM] | 4.3%[138 µM] | i
O=C(CC1CCCC1)N1CC[C@@]2(O)CCN(Cc3ccccn3)C[C@H]2C1 | -7.4% | i | -7.5% | -19.1% | -0.3%
NC(=O)c1ccc(Nc2cnc3ccc(-c4ccccc4)nn23)cc1 | ? | i | -9.5%[70.6 µM] | 28.2µM* | -29.1%[88.5 µM]
O=C(NCc1ccccc1)c1ccccc1OC1CN(Cc2cccc(F)c2)C1 | 28.2µM* | i | -16.2% | ? | i
COc1ccc(C(=O)N2CCN(c3nccc(Nc4ccccc4F)n3)CC2)cc1 | ? | . | . | ? | 3.3%
COc1ccc(CNC(=O)C2CCCN(Cc3cccc(-c4cccs4)c3)C2)cc1 (configuration not stated) | ? | . | . | ? | i
Cn1cc(-c2cc(=O)c3ccnc(NCc4ccc5c(c4)OCO5)c3o2)cn1 | ? | ? | 0.2%[70.6 µM] | 25.1µM* | 4.8%[88.5 µM]
Cn1cccc1C(=O)N1CCC(n2cc(-c3nc(C4CC4)no3)nn2)C1 (configuration not stated) | -19.7% | i | -0.5% | -19.2% | i
O=C(NC1CCCCC1)N[C@H]1CO[C@H]2[C@@H]1OC[C@H]2O | i | i | 5.8%[70.6 µM] | 2.7%[230 µM] | -1.9%[88.5 µM]
CCOc1ccc(CN2C(=O)C3(CCOCC3)CC2c2nnnn2C(C)(C)C)cc1OC (configuration not stated) | -11.8% | . | . | -9.5% | ?
Cc1cc(OCCN(C)C)c(C)c2c1CC[C@@H]([C@H](C)C(=O)NCc1ccccc1)C2 | 50.1µM* | i | -7.3%[70.6 µM] | 56.2µM* | -28.5%[88.5 µM]
O=C(NCc1ccccc1)C1=NO[C@@H]2CN(Cc3cccc(F)c3)C[C@H]12 | 44.7µM* | i | 0.3%[70.6 µM] | ? | i
COc1ccc(-c2cc3c(ccn3Cc3ccncc3)c(N3CCOCC3)n2)cn1 | ? | i | 3.0%[70.6 µM] | ? | 4.3%[88.5 µM]
O=c1[nH]ccc2nc(-c3ccc(CN4CCC(c5nc(-c6ccccn6)n[nH]5)CC4)cc3)c(-c3ccccc3)cc12 | . | . | . | . | 0.4%
C[S+](=O)([O-])NC1CCN(c2ccc3nnc(-c4ccccc4)n3n2)C1 (configuration not stated) | -8.7% | . | . | -18.8% | .
COCC(=O)NC[C@@H]1C=C(C)[C@H](Cc2nc3ccc(Cl)cc3[nH]2)C[C@H]1C(C)C | ? | i | 1.1%[70.6 µM] | 70.8µM* | 1.8%[88.5 µM]
COCc1ccc2c(c1)c(OC(C)(C)C(=O)Nc1ccn(C)n1)nn2CCC(C)C | ? | i | -1.3%[70.6 µM] | ? | -8.2%[88.5 µM]
